Experimental data from PubChem BioAssay (NCATS).
Records with an inconclusive call do not appear. A number with no mark means an inactive call. Activity calls are given as the source filed them. Calls come from the whole dose curve; as a rule, active = well fitted curve in the direction sought with a large enough effect; inconclusive = small, poorly fitted or top-dose-only effect, or another doubt; inactive = no such curve, though single readings can be large; an effect the other way counts as inactive or inconclusive.

What was measured:
OV90 = assay: Primary qHTS to identify gynecologic anti-cancer compounds using libraries of approved drugs and bioactive compounds (AID 1345084); conditions: Gynecologic cancer cell panel viability, ATPlite luminescence, 48 h; series mostly up to 57.5 µM; note: nearly all actives have a fitted effect of over 55% in size
Summary of the method: (§1)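 Cells, 1,000 per well, plated 16 h, then exposed 48 h at 37 C to compounds. Viability by ATPlite luminescence after 15 min at room temperature.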

PA-1 = assay: as above; conditions: Gynecologic cancer cell panel viability, ATPlite luminescence, 48 h; series mostly up to 57.5 µM
Summary of the method: as §1

Tov-21-G = assay: as above; conditions: Gynecologic cancer cell panel viability, ATPlite luminescence, 48 h; series mostly up to 57.5 µM
Summary of the method: as §1

[1] = qHTS assay to identify inhibitors of the type 1 interferon - major histocompatibility complex class I in skeletal muscle: Counter screen cell viability and HiBit confirmation (AID 1347412); conditions: iHSKM muscle cells + IFN-b, HiBiT or CellTiter-Glo, 24 h; for activity change, negative = inhibition: at 45.9 µM (top of the series); for all read-outs here: nearly all actives have a fitted effect of over 60% in size
Summary of the method: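 Duplicate plates, pinned identically: one read for HiBiT-tagged endogenous HLA-B luminescence, the other for ATP-content viability via CellTiter Glo. Cells were genome-engineered human myoblasts given 4 ng/ml IFN-b; compounds 12-pt, 1:3 from 46 uM final; 24 hr exposure.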

Tov112D = assay: Primary qHTS to identify gynecologic anti-cancer compounds using libraries of approved drugs and bioactive compounds (AID 1345084); conditions: Gynecologic cancer cell panel viability, ATPlite luminescence, 48 h; series mostly up to 57.5 µM; note: nearly all actives have a fitted effect of over 55% in size
Summary of the method: as §1

SKOV3 = assay: as above; conditions: Gynecologic cancer cell panel viability, ATPlite luminescence, 48 h; series mostly up to 57.5 µM
Summary of the method: as §1
% is set by controls: 0 for no effect and ±100 for the full control effect; potency is the fitted concentration of half-maximal effect.

Row | SMILES | Potency (OV90) | Potency (PA-1) | Potency (Tov-21-G) | Potency ([1]; HiBiT) | Potency ([1]; Viability) | Potency (Tov112D) | activity change, negative = inhibition ([1]; Viability) [%] | Potency (SKOV3)
1 | CC(C)(O)c1cc2nc(-c3cnc(N)nc3)nc(N3CCOCC3)c2s1 | 2.82 µM (active) | 8.91 µM (active) | 3.16 µM (active) |  |  |  |  | 
2 | COc1cccc2c(NCc3ccccc3)nc(-n3c(N)nc4ccccc43)nc12 | 25.1 µM (active) |  |  | 12.5 µM (active) | 17.6 µM (active) |  |  | 
3 | COc1cc2c(Oc3ccc4[nH]c(C)cc4c3F)ncnc2cc1OCCCN1CCCC1 |  | inactive |  | 19.8 µM (active) | 19.8 µM (active) | 12.6 µM (active) |  | 
4 | CC(C)c1cnn2c(NCc3ccccc3)cc(N[C@@H](CO)[C@H](O)CO)nc12 |  | 1 µM (active) | 1.58 µM (active) | 0.157 µM (active) |  | 3.16 µM (active) | 18.9 | 
5 | COC(=O)Nc1nc2ccc(C(=O)c3ccc(F)cc3)cc2[nH]1 | inactive | 2 µM (active) |  |  |  | 3.55 µM (active) | -28.8 | 
6 | Cc1coc2c1C(=O)C(=O)c1c-2ccc2c1CCCC2(C)C |  | inactive |  |  |  | inactive |  | 
7 | CCN(CC)CCNC(=O)c1ccc2nc(-c3ccccc3)c(-c3ccc(CN4CCC(n5c(=O)[nH]c6ccccc65)CC4)cc3)nc2c1 |  | inactive | inactive |  |  | inactive |  | 
8 | N#CCNC(=O)c1ccc(-c2ccnc(Nc3ccc(N4CCOCC4)cc3)n2)cc1 |  | 14.1 µM (active) | 14.1 µM (active) | 4.43 µM (active) |  | inactive | -6.53 | 
9 | c1nc2nc(Nc3ccc(N4CCOCC4)cc3)nc(NC3CCCCC3)c2[nH]1 | inactive |  |  | 6.25 µM (active) |  | inactive |  | 
10 | Cc1cc(C(=O)N2CCN(c3cccc(Cl)c3)CC2)n(-c2ccccc2)n1 | inactive | 5.01 µM (active) |  |  |  | 3.98 µM (active) | -19.8 | 
11 | COc1cc2c(Nc3ccc(NC(=O)c4ccccc4)cc3)ncnc2cc1OCCCN1CCOCC1 | 25.1 µM (active) | inactive |  |  |  | inactive |  | 11.2 µM (active)
12 | O=C(Nc1cn[nH]c1-c1nc2ccc(CN3CCOCC3)cc2[nH]1)NC1CC1 | 11.2 µM (active) | 8.91 µM (active) | 2.24 µM (active) | 1.98 µM (active) |  | 11.2 µM (active) | 61.5 | 10 µM (active)
13 | CC(C)(O)CCc1ccc(OCc2cc(-c3cccc(OC(F)F)c3)c3ncccc3c2)cc1 | inactive | inactive | inactive |  |  | inactive |  | 
14 | CC(C)c1nn(-c2c(Cl)cccc2Cl)c2nc(Cc3ccc(OCCO)cc3)[nH]c(=O)c12 |  | 0.251 µM (active) |  | 0.0352 µM (active) |  | 0.282 µM (active) | 27.7 | 1.41 µM (active)
15 | NC(=O)Nc1cc(-c2cccc(F)c2)sc1C(=O)N[C@H]1CCCNC1 | 2.82 µM (active) | 2.82 µM (active) |  | 1.76 µM (active) |  | 1.78 µM (active) |  | 0.631 µM (active)
16 | Nc1nc(NCCNc2ncc(-n3ccnc3)c(-c3ccc(Cl)cc3Cl)n2)ccc1[N+](=O)[O-] | inactive | inactive | inactive | 15.7 µM (active) |  | inactive | -15.1 | inactive
17 | CCn1nnc2c(N3CCOCC3)nc(-c3ccc(NC(=O)Nc4ccc(C(=O)N5CCN(C)CC5)cc4)cc3)nc21 |  | 0.398 µM (active) | 0.224 µM (active) |  | 0.991 µM (active) |  |  | 0.316 µM (active)
18 | Cc1cnc(-c2cnc(NCCNc3ccc(C#N)cn3)nc2-c2ccc(Cl)cc2Cl)[nH]1 |  | inactive | inactive |  |  | inactive |  | inactive
19 | CNC(=O)c1cc(Oc2ccc(NC(=O)Nc3cc(C(C)(C)C)nn3-c3ccc4ncccc4c3)c(F)c2)ccn1 |  | 20 µM (active) | 28.2 µM (active) | 3.94 µM (active) |  |  | 26.8 | 
20 | O=C(Cc1ccc(-c2ccc(OCCN3CCOCC3)cc2)cn1)NCc1ccccc1 | 2.82 µM (active) | 1.26 µM (active) | 2 µM (active) |  |  | 1 µM (active) |  | 
21 | Cn1cc(-c2ccncc2)c(-c2ccc(OCc3ccc4ccccc4n3)cc2)n1 | inactive | inactive | inactive |  |  | inactive |  | 
22 | Cc1ccc(C(=O)Nc2cccc(C(F)(F)F)c2)cc1-c1ccc2nc(NCCN3CCOCC3)ncc2c1 | 6.31 µM (active) | 12.6 µM (active) | 14.1 µM (active) |  |  |  |  | 15.8 µM (active)
